Assay results published in PubChem BioAssay (NCATS).
Records with an inconclusive call do not appear. Where a call stands in place of a potency, no number is given. Calls of active or inactive are those of the source. Calls come from the whole dose curve; as a rule, active = well fitted cell-killing curve with a large enough effect; inconclusive = small, poorly fitted or top-dose-only effect; inactive = flat fitted curve, though single readings scatter.

test: Cell Viability - LYMP2-015 (AID 971); conditions: LYMP2-015 lymphoblastoid cell viability; series mostly up to 92.2 µM; note: nearly all actives have a fitted effect of over 55% in size
Description: NIH Chemical Genomics Center [NCGC]
NIH Molecular Libraries Screening Centers Network [MLSCN]
National Institutes of Environmental Health Sciences [NIEHS]
National Toxicology Program [NTP]
We have developed a 1536-well cell-based assay for quantitative high throughput screening (qHTS) against a number of cell lines to determine in vitro cytotoxicity of small molecules. This particular assay uses a human lymphoblastoid cell line (LYMP2-015) purchased from Coriell Institute for Medical Research.
NCGC Assay Protocol Summary:
The CellTiter-Glo luminescent cell viability assay (Promega) is a homogeneous method to measure the number of viable cells in culture. The end point readout of this assay is based on quantitation of intracellular ATP, an indicator of metabolic activity, using the luciferase reaction. Luciferase catalyzes the oxidation of beetle Luciferin to oxyluciferin and light in the presence of ATP. The luminescent signal is proportional to amount of ATP present.
Using the CellTiter-Glo luminescent cell viability assay, the amount of cellular ATP was measured in the lymphoblastoid cell line with complete culture medium following compound treatment for 24 hours. The assay was performed in opaque white Kalypsys 1536-well plates. In the screen, tetraoctylammonium bromide was used as positive control. Library compounds were measured for their ability to cause acute toxicity in the cell line, as reflected by a decrease in intracellular ATP levels, in a concentration-dependent manner. […] AC50 values were determined from concentration-response data modeled with the standard Hill equation.
qHTS protocol for CellTiter Glo lymphoblastoid cellular assay
[Step] [Parameter] [Value] [Description]
1. Reagent; 5 uL; 2500 lymphoblastoid cells/well
2. Time; 5 hr; 37 C incubation
4. Controls; 23 nL; Tetraoctylammonium bromide 6.4pM to 92 uM
5. Time; 24 hr; 37 C incubation
6. Reagent; 5 uL; CellTiter Glo reagent
7. Time; 30 min; Room Temperature
8. Detection; Luminescence; Viewlux plate reader
Keywords: cell viability, cytotoxicity, lymphoblastoid cell line, luminescence, NTPHTS, NTPHTS_NCGC, NIEHS, DSSTox, MLSMR, MLSCN, NIH Roadmap, qHTS, NCGC
Potency is the fitted concentration of half-maximal effect.

| SMILES | Potency |
| --- | --- |
| CC(COc1ccccc1)N(CCCl)Cc1ccccc1 (stereo not drawn) | 39.8 µM (active) |
| Oc1ccccc1-c1ccccc1 | inactive |
| Oc1ccc(Cl)cc1Cc1ccccc1 | inactive |
| CN(C)CCC=C1c2ccccc2CCc2ccccc21 | 31.6 µM (active) |
| Clc1ccc(COC(Cn2ccnc2)c2ccc(Cl)cc2Cl)cc1 (stereo not drawn) | inactive |
| CNCC(O)c1ccc(O)cc1 (stereo not drawn) | inactive |
| CCCC(C)(COC(N)=O)COC(=O)NC(C)C (stereo not drawn) | inactive |
| NCC(O)c1ccc(O)cc1 (stereo not drawn) | inactive |
| c1ccc2c(c1)Nc1ccccc1S2 | inactive |
| CCOP(=S)(OCC)Oc1cc(C)nc(C(C)C)n1 | inactive |
| Oc1cccc2cccnc12 | 12.6 µM (active) |
| N[C@@H](Cc1ccc(N(CCCl)CCCl)cc1)C(=O)O | 31.6 µM (active) |
| OCCOc1ccccc1 | inactive |
